Molecules are shown by their SMILES. Where a name gives a salt, the structure may show the parent alone.

This note sets out measurements from the supplement of paper PMC3414501.
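Wherever CDA2-GFP sporulation assay sensitivity score (z-score vs DMSO controls) is given: active if sensitivity score above 5.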

One experiment relates to S. cerevisiae SK1 pCDA2-eGFP (USY613), sporulating. The experiment in a line: CDA2-GFP sporulation assay sensitivity score (z-score vs DMSO controls); higher = stronger inhibition of sporulation, active = hit call of the paper.
`CN1CCCCC1CCN1c2ccccc2Sc2ccc([S+](C)[O-])cc21` (stereo unspecified) [Mesoridazine] (stock concentration (mM, diluted 1:100): 10): the “CDA2-GFP sporulation assay sensitivity score” value is -0.29 (inactive).
On the same count and under the same terms, next, `CC(=O)Nc1ccc(CC(=O)O)cc1` [Actarit] (stock concentration (mM, diluted 1:100): 10): 0.84 (inactive); `Cn1c(NCCN(CCO)CCCc2ccc([N+](=O)[O-])cc2)cc(=O)n(C)c1=O` [Nifekalant hydrochloride] (stock concentration (mM, diluted 1:100): 9.2): 0.47 (inactive).
Same read-out and setting: the figure for `COc1cc2nc(N(C)CCCNC(=O)C3CCCO3)nc(N)c2cc1OC` (stereo unspecified) [Alfuzosin] (stock concentration (mM, diluted 1:100): 10) is 0.06 (inactive).
On the same count and under the same terms, the figure for `CCCc1c(OCCCCc2nnn[nH]2)ccc(C(C)=O)c1O` (stock concentration (mM, diluted 1:100): 10) is -1.99 (inactive); for `COc1cc(CNC(=O)CCCC/C=C/C(C)C)ccc1O` [Capsaicin] (stock concentration (mM, diluted 1:100): 10) it is -1.12 (inactive); for `OC[C@H]1O[C@@H](n2cnc3c(N[C@H]4CCC[C@@H]4O)ncnc32)[C@@H](O)C1O` (stereo partly specified) (stock concentration (mM, diluted 1:100): 10) it is 2.98 (inactive).
On to `CC(CCCCC(=O)Nc1ccc(C(F)(F)F)cc1)NCCc1cnc[nH]1` (stereo unspecified) (stock concentration (mM, diluted 1:100): 10), for which the “CDA2-GFP sporulation assay sensitivity score” value was 2.58 (inactive).
On the same count and under the same terms, the figure for `COc1ccc2cc([C@H](C)C(=O)O)ccc2c1` [Naproxen sodium] (stock concentration (mM, diluted 1:100): 10) is 1.69 (inactive); for `CCC(=O)O[C@]1(C(=O)SCF)[C@H](C)C[C@H]2[C@@H]3C[C@H](F)C4=CC(=O)C=C[C@]4(C)[C@@]3(F)[C@@H](O)C[C@@]21C` [Fluticasone propionate] (stock concentration (mM, diluted 1:100): 10) it is -2.57 (inactive); for `Cc1ccsc1C(=CCCN1CCC[C@@H](C(=O)O)C1)c1sccc1C` [Tiagabine hydrochloride] (stock concentration (mM, diluted 1:100): 9.1) it is 2.44 (inactive).
The same measure, in the same setting: next, `COc1cc(-c2ccc(=O)[nH]n2)ccc1OC(F)F` [Zardaverine] (stock concentration (mM, diluted 1:100): 11.7): 1.43 (inactive); `Cc1nc(=O)c2cc(CN(C)c3ccc(C(=O)N[C@@H](CCC(=O)O)C(=O)O)s3)ccc2[nH]1` [Raltitrexed] (stock concentration (mM, diluted 1:100): 10): -2.11 (inactive).
Still for that read-out and setting: the figure for `CNCC[C@@H](Oc1ccccc1C)c1ccccc1` [Atomexetine hydrochloride] (stock concentration (mM, diluted 1:100): 8.7) is 0.57 (inactive); for `COCCOC(=O)C1=C(C)NC(C)=C(C(=O)OC(C)C)C1c1cccc([N+](=O)[O-])c1` (stereo unspecified) [Nimodipine] (stock concentration (mM, diluted 1:100): 10) it is 0.44 (inactive); for `COCCCC/C(=N\OCCN)c1ccc(C(F)(F)F)cc1` [Fluvoxamine] (stock concentration (mM, diluted 1:100): 7.7) it is -1.51 (inactive).
Turning to `CC(C)Oc1ccc2c(=O)c(-c3ccccc3)coc2c1` [Ipriflavone] (stock concentration (mM, diluted 1:100): 10), the “CDA2-GFP sporulation assay sensitivity score” value was -1.58 (inactive).
Consider `Nc1ccn([C@H]2CC[C@@H](CO)O2)c(=O)n1` [Zalcitabine] (stock concentration (mM, diluted 1:100): 10), for which the “CDA2-GFP sporulation assay sensitivity score” value was 1.61 (inactive).
The same measure, in the same setting: the figure for `CN(C)CC[C@@H](c1ccc(Br)cc1)c1ccccn1` [Dexbrompheniramine maleate] (stock concentration (mM, diluted 1:100): 7.3) is -1.63 (inactive); for `CCN(CC)CC1CCCCN1CC(=O)N1c2ccccc2C(=O)Nc2cccnc21` (stereo unspecified) [Otenzepad] (stock concentration (mM, diluted 1:100): 10) it is 0.65 (inactive).

In another experiment the test system is S. cerevisiae AD1-9 (efflux-pump deficient), vegetative growth in YPD. Kind of experiment: growth sensitivity score (doubling time z-score vs DMSO controls); higher = slower growth, strongly negative scores also mark growth inhibition (complete suppression), active = hit call of the paper. In outline:
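Rich medium in microtiter plates was seeded with Saccharomyces cerevisiae strains BY4741 and AD1-9 at an OD600 of 0.065, and compounds were added as a 1:100 dilution of DMSO stock. A Tecan GENios reader recorded optical density every 15 min for 24 hours, with eight solvent-only wells in each experiment. Average doubling time was the time to reach a set generation point divided by generation number. The growth sensitivity score was the compound mean minus the solvent-only mean, divided by the solvent-only standard deviation.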
Regarding `C/C=C1\[C@H]2C=C(C)C[C@]1(N)c1ccc(=O)[nH]c1C2` [Huperzine a] (stock concentration (mM, diluted 1:100): 10), the growth sensitivity score is 1.24 (inactive).
`C=CC[C@@H]1/C=C(\C)C[C@H](C)C[C@H](OC)[C@H]2O[C@@](O)(C(=O)C(=O)N3CCCC[C@H]3C(=O)O[C@H](/C(C)=C/[C@@H]3CC[C@@H](O)[C@H](OC)C3)[C@H](C)[C@@H](O)CC1=O)[C@H](C)C[C@@H]2OC` [Tacrolimus] (stock concentration (mM, diluted 1:100): 10): the growth sensitivity score is 20.9 (active).
On the same count and under the same terms, next, `O=c1ncc(F)c[nH]1` [5-Fluoro-2-Pyrimidone] (stock concentration (mM, diluted 1:100): 10): -0.92 (inactive).
On the same count and under the same terms, the figure for `Cc1ccnc2c1NC(=O)c1cccnc1N2C1CC1` [Viramune] (stock concentration (mM, diluted 1:100): 10) is -1.4 (inactive); for `Nc1nc(O)c2ncn(CCC(CO)CO)c2n1` [Penciclovir] (stock concentration (mM, diluted 1:100): 10) it is -0.22 (inactive); for `CC(=O)CCCCn1c(=O)c2c(ncn2C)n(C)c1=O` [Pentoxifylline] (stock concentration (mM, diluted 1:100): 10) it is -1.09 (inactive).
As to `CC(=O)NCCCCCCNC(C)=O` [Hexamethylene bisacetamide] (stock concentration (mM, diluted 1:100): 10), the growth sensitivity score is 1.99 (inactive).
Same read-out and setting: next, `CC(=O)NC[C@H]1CN(c2ccc(N3CCOCC3)c(F)c2)C(=O)O1` [Linezolide] (stock concentration (mM, diluted 1:100): 10): 2.05 (active); `CNCCCC12CCC(c3ccccc31)c1ccccc12` [Maprotilline hydrochloride] (stock concentration (mM, diluted 1:100): 10): 86.6 (active); `CC1(C)C[C@@H]1C(=O)N/C(=C\CCCCSC[C@H](N)C(=O)O)C(=O)O` [Cilastatin] (stock concentration (mM, diluted 1:100): 9.4): -1.86 (inactive).
The same measure, in the same setting: next, `CNCCCCOc1ccccc1Cc1ccccc1` [Bifemelane] (stock concentration (mM, diluted 1:100): 10): 127 (active); `Clc1ccc2c(c1)CCc1cccnc1C2=C1CCNCC1` [Desloratadine] (stock concentration (mM, diluted 1:100): 10): 60.1 (active).
Regarding `O=c1cnn([C@@H]2O[C@H](CO)[C@@H](O)[C@H]2O)c(=O)[nH]1` [6-Azauridine] (stock concentration (mM, diluted 1:100): 10), the growth sensitivity score is 0.13 (inactive).
Same read-out and setting: next, `O=C(O[C@@H]1C[C@@H]2C[C@H]3C[C@H](C1)N2CC3=O)c1c[nH]c2ccccc12` [Dolasetron mesylate] (stock concentration (mM, diluted 1:100): 10.4): -0.71 (inactive).
`CN(C)CCC=C1c2ccccc2COc2ccccc21` [Doxepin] (stock concentration (mM, diluted 1:100): 10): the growth sensitivity score is 5.43 (active).
On the same count and under the same terms, next, `C=C1/C(=C\C=C2/CCC[C@]3(C)[C@@H]([C@H](C)CCCC(C)(C)O)CC[C@@H]23)C[C@@H](O)C[C@@H]1O` [Calcitriol] (stock concentration (mM, diluted 1:100): 10): 21.1 (active); `CN1CCCCC1CCN1c2ccccc2Sc2ccc([S+](C)[O-])cc21` (stereo unspecified) [Mesoridazine] (stock concentration (mM, diluted 1:100): 10): 278 (active); `CC(=O)Nc1ccc(CC(=O)O)cc1` [Actarit] (stock concentration (mM, diluted 1:100): 10): 0.98 (inactive).
Still for that read-out and setting: next, `Cn1c(NCCN(CCO)CCCc2ccc([N+](=O)[O-])cc2)cc(=O)n(C)c1=O` [Nifekalant hydrochloride] (stock concentration (mM, diluted 1:100): 9.2): 0.65 (inactive); `COc1cc2nc(N(C)CCCNC(=O)C3CCCO3)nc(N)c2cc1OC` (stereo unspecified) [Alfuzosin] (stock concentration (mM, diluted 1:100): 10): -1.12 (inactive); `CCCc1c(OCCCCc2nnn[nH]2)ccc(C(C)=O)c1O` (stock concentration (mM, diluted 1:100): 10): 5.49 (active).
On to `COc1cc(CNC(=O)CCCC/C=C/C(C)C)ccc1O` [Capsaicin] (stock concentration (mM, diluted 1:100): 10), for which the growth sensitivity score was 25.8 (active).
Same read-out and setting: the figure for `OC[C@H]1O[C@@H](n2cnc3c(N[C@H]4CCC[C@@H]4O)ncnc32)[C@@H](O)C1O` (stereo partly specified) (stock concentration (mM, diluted 1:100): 10) is -0.69 (inactive); for `CC(CCCCC(=O)Nc1ccc(C(F)(F)F)cc1)NCCc1cnc[nH]1` (stereo unspecified) (stock concentration (mM, diluted 1:100): 10) it is 1.41 (inactive).
On the same count and under the same terms, the figure for `COc1ccc2cc([C@H](C)C(=O)O)ccc2c1` [Naproxen sodium] (stock concentration (mM, diluted 1:100): 10) is 1.41 (inactive).
Same read-out and setting: next, `CCC(=O)O[C@]1(C(=O)SCF)[C@H](C)C[C@H]2[C@@H]3C[C@H](F)C4=CC(=O)C=C[C@]4(C)[C@@]3(F)[C@@H](O)C[C@@]21C` [Fluticasone propionate] (stock concentration (mM, diluted 1:100): 10): -1.65 (inactive).
